Compound activity (PubChem)
CD11b adhes enh – CD11b/CD18-fibrinogen binding enhancement. K562 CD11b/CD18 adhesion to fibrinogen, ATPlite luminescence. 93,000 tested, 0.07% active. AID 1499. P05107+P11215. activation, % at 10 µM;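 active means 10 µM primary screen giving 50% or more activity, confirmed by 40% or more on retest at that dose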
CYP2C19 inh – human CYP2C19 inhibition. CYP2C19 Supersomes, luciferin-H EGE luminescence, 30 min. inhibition, % at 5 µM. 96,000 tested, 21% active. AID 778;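 active means CYP2C19 inhibition above a set limit at 5 µM in the primary screen, cut at about 50% in these data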;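 further: plate controls were negative control wells for no effect and 2.5 mM tranylcypromine positive control for full effect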
Target sequence (P33261 whole entry, looked up): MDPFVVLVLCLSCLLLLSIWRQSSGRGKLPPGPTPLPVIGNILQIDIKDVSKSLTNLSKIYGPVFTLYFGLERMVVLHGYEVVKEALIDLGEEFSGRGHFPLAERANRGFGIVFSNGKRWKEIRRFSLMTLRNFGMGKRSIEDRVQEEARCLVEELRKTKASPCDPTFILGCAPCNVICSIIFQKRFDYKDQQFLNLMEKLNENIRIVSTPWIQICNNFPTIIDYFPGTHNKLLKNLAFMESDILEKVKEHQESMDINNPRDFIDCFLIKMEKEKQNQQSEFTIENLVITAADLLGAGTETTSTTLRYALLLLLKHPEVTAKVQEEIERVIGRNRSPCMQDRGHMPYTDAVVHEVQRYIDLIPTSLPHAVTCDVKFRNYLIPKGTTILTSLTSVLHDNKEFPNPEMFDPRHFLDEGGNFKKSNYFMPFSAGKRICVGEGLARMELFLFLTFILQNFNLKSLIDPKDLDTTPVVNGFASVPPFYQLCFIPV
CYP2C9 activ – CYP2C9 (human) activation | P11712 | recombinant CYP2C9, luciferin-H conversion, luminescence; stronger effect = higher value; factor 1 = untreated enzyme, 0 = blocked | activation factor at 5 µM | 96,000 tested, 1.4% active | AID 1024;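 active means activation factor of 2 or more for CYP2C9 at a 5 µM dose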;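 further: 0 = sulfaphenazole-blocked wells and 1 = vehicle-only wells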
CYP2C19 act – cytochrome P450 2C19 (human) activation; P33261; recombinant CYP2C19, luciferin-H EGE luminescence; stronger effect = higher value; 0 = fully inhibited enzyme, 1 = untreated enzyme; activation factor at 5 µM; 96,000 tested, under 10 active; AID 1025;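 active means activation factor of at least 2 at 5 µM in the primary screen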;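 further: 0 = wells with 2.5 mM tranylcypromine and 1 = vehicle-only wells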
CYP2C9 inhib – blocks human cytochrome P450 2C9 | inhibition, % at 5 µM | 96,000 tested, 20% active | P11712 | CYP2C9 Supersomes, luciferin-H conversion, luminescence;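 active means blocking of liver enzyme CYP2C9 beyond about 50% at 5 µM, limit read from the data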
CD11b adhes inh – blocks human CD11b/CD18 adhesion to fibrinogen | 93,000 tested, 0.54% active | K562 CD11b/CD18 adhesion to fibrinogen, ATPlite luminescence; Mn2+ added to activate the integrin | inhibition, % at 10 µM | P05107+P11215;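 active means primary inhibition of 50% or more at 10 µM, then 40% or more on retest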
* = called active by the depositor. Most compounds without a hit are left out; they make up all but 28% or so of the library.

For CCOC(=O)C1=C(C)N(C)C(=O)NC1c1cc2c(cc1Br)OCO2 (stereo not given) the results were CD11b adhes enh 3.9, CYP2C19 inh 62.0*, CYP2C9 activ 0.6, CYP2C19 act 0.4, CYP2C9 inhib 37.6 and CD11b adhes inh 7.2.
For O=C(O)c1ccc(C(=O)Nc2cccc(NC(=O)C3CCCO3)c2)cc1 (stereo not given) the results were CD11b adhes enh -2.7, CYP2C19 inh -2.8, CYP2C9 activ 1, CYP2C19 act 1, CYP2C9 inhib 1.2 and CD11b adhes inh -16.0.
`COc1ccc(S(=O)(=O)Nc2nc(C(F)(F)F)cs2)cc1` gave CD11b adhes enh -4.7, CYP2C19 inh 35.3, CYP2C9 activ 0, CYP2C19 act 0.6, CYP2C9 inhib 98.0* and CD11b adhes inh 0.6.
For Cc1nc(NC(=O)COc2ccccc2)sc1C(=O)Nc1ccccc1 the results were CD11b adhes enh 1.1, CYP2C19 inh 33.2, CYP2C9 activ 0.5, CYP2C19 act 0.7, CYP2C9 inhib 47.1 and CD11b adhes inh -21.4.
Cc1ccc(C(=O)COC(=O)C2CC(=O)N(c3nc(-c4ccccc4)cs3)C2)cc1C (stereo not given) was read as CD11b adhes enh -2.1, CYP2C19 inh 12.9, CYP2C9 activ 0.1, CYP2C19 act 0.9, CYP2C9 inhib 90.3* and CD11b adhes inh -7.8.
`CCOC(=O)CSc1nc(NCc2ccco2)c2ccccc2n1` gave CD11b adhes enh -2.4, CYP2C19 inh 36.0, CYP2C9 activ 0.6, CYP2C19 act 0.6, CYP2C9 inhib 38.5 and CD11b adhes inh -1.9.
Screening CCOc1ccccc1C(=O)N1CCN=C1SCc1cccnc1 returned CD11b adhes enh -1.9, CYP2C19 inh 63.7*, CYP2C9 activ 0.6, CYP2C19 act 0.4, CYP2C9 inhib 37.9 and CD11b adhes inh -9.8.
Screening COCC(C)n1c(C)cc(C(=O)COC(=O)c2c(C)nn(-c3ccccc3)c2C)c1C (stereo not given) returned CD11b adhes enh 1.0, CYP2C19 inh 61.8*, CYP2C9 activ 0.6, CYP2C19 act 0.4, CYP2C9 inhib 40.6 and CD11b adhes inh -3.6.
COc1cccc(CNC2CCCC2)c1 was read as CD11b adhes enh -1.0, CYP2C19 inh 14.5, CYP2C9 activ 1.1, CYP2C19 act 0.9, CYP2C9 inhib -12.1 and CD11b adhes inh -4.9.
O=C(Nc1nc(-c2ccc(S(=O)(=O)N3CCOCC3)cc2)cs1)c1ccccc1 was read as CD11b adhes enh 14.7, CYP2C19 inh 9.4, CYP2C9 activ 0.5, CYP2C19 act 0.9, CYP2C9 inhib 47.5 and CD11b adhes inh -3.2.
COc1ccc(N2C(=O)CSC2c2cccc(F)c2)c(OC)c1 (stereo not given) was read as CD11b adhes enh -0.8, CYP2C19 inh 34.4, CYP2C9 activ 1, CYP2C19 act 0.7, CYP2C9 inhib -4.4 and CD11b adhes inh 41.4.
For CCCOc1ccc(/C(O)=C2/C(=O)C(=O)N(CCN(CC)CC)C2c2ccncc2)cc1 (stereo not given) the results were CD11b adhes enh 0.5, CYP2C19 inh 5.5, CYP2C9 activ 0.8, CYP2C19 act 0.9, CYP2C9 inhib 19.4 and CD11b adhes inh -10.2.
CCC(=O)NC(c1ccccc1Cl)c1c(O)ccc2ccccc12 (stereo not given) was read as CD11b adhes enh -5.2 and CD11b adhes inh 12.8.
N#CCCn1nc(-c2ccccc2)cc1-n1c(C(F)(F)F)nc2ccccc21 was read as CD11b adhes enh 0.5, CYP2C19 inh 87.2*, CYP2C9 activ 0, CYP2C19 act 0.1, CYP2C9 inhib 95.7* and CD11b adhes inh 10.6.
For S=C(c1ccc2c(c1)OCO2)N1CCCC1 the results were CD11b adhes enh -5.1, CYP2C19 inh 41.0, CYP2C9 activ 1, CYP2C19 act 0.6, CYP2C9 inhib 2.3 and CD11b adhes inh -27.9.
For CC1CCc2c(nc3ncnn3c2N2CCN(c3ccccc3F)CC2)C1 (stereo not given) the results were CD11b adhes enh -3.2, CYP2C19 inh 38.3, CYP2C9 activ 0.3, CYP2C19 act 0.6, CYP2C9 inhib 65.5* and CD11b adhes inh -4.2.
Screening Nn1cnnc1N/N=C/c1cc(Br)cc(Br)c1O returned CD11b adhes enh -5.6, CYP2C19 inh 3.7, CYP2C9 activ 0.6, CYP2C19 act 1, CYP2C9 inhib 44.1 and CD11b adhes inh 9.1.
For CCCC1C(C#N)=C(N)Oc2cc(C)n(C)c(=O)c21 (stereo not given) the results were CD11b adhes enh 3.6, CYP2C19 inh -4.2, CYP2C9 activ 1.1, CYP2C19 act 1, CYP2C9 inhib -13.0 and CD11b adhes inh 9.1.
`O=C(Nc1c(C(=O)Nc2ccccc2)cnn1-c1ccccc1)c1ccco1` gave CD11b adhes enh -0.3, CYP2C19 inh -5.7, CYP2C9 activ 0.7, CYP2C19 act 1.1, CYP2C9 inhib 26.4 and CD11b adhes inh 4.0.
CN(Cc1cccs1)C(=O)COc1cccc(-n2cnnn2)c1 was read as CD11b adhes enh -3.7, CYP2C19 inh 17.1, CYP2C9 activ 1, CYP2C19 act 0.8, CYP2C9 inhib -2.7 and CD11b adhes inh -21.0.
For CCOC(=O)c1ccc(NC(=O)c2ccc(C)c(S(=O)(=O)N3CCOCC3)c2)cc1 the results were CD11b adhes enh -8.0, CYP2C19 inh 25.7, CYP2C9 activ 1.1, CYP2C19 act 0.7, CYP2C9 inhib -14.6 and CD11b adhes inh 83.9*.
`Cc1c(NC(=O)C(C)NCC2CCCO2)c(=O)n(-c2ccccc2)n1C` (stereo not given) gave CD11b adhes enh 2.9, CYP2C19 inh 4.2, CYP2C9 activ 1.1, CYP2C19 act 1, CYP2C9 inhib -6.6 and CD11b adhes inh -23.0.
COC(=O)Nc1ccc2ncn(C)c(=O)c2c1 was read as CD11b adhes enh 0.7, CYP2C19 inh -6.2, CYP2C9 activ 1, CYP2C19 act 1.1, CYP2C9 inhib -4.1 and CD11b adhes inh -1.3.
Screening Cc1cccc2cc(CN(CCCO)C(=O)Nc3cccc(Cl)c3)c(=O)[nH]c12 returned CD11b adhes enh 25.2, CYP2C19 inh 70.8*, CYP2C9 activ 0.2, CYP2C19 act 0.3, CYP2C9 inhib 81.0* and CD11b adhes inh 11.3.
CC1CCCCN1C(=O)Cn1cc(/C=C2/C(=O)Nc3ccccc32)c2ccccc21 (stereo not given) was read as CD11b adhes enh 0.8, CYP2C19 inh 36.6, CYP2C9 activ 0.4, CYP2C19 act 0.6, CYP2C9 inhib 57.8* and CD11b adhes inh 16.1.
Screening CCOC(=O)c1ccc(N2Cc3cc(C)c(C)cc3C2)cc1O returned CD11b adhes enh 4.5, CYP2C19 inh -14.4, CYP2C9 activ 1.1, CYP2C19 act 1.1, CYP2C9 inhib -14.6 and CD11b adhes inh -8.0.
CCCc1nc2ccccc2c(C(=O)OCC(=O)Nc2ccc(S(=O)(=O)N3CCOCC3)cc2)c1CC was read as CD11b adhes enh -3.4, CYP2C19 inh 7.7, CYP2C9 activ 0.2, CYP2C19 act 0.9, CYP2C9 inhib 75.5* and CD11b adhes inh 25.0.
Cc1ccc(CN2CCN(c3ccccn3)CC2)s1 was read as CD11b adhes enh -4.3, CYP2C19 inh 89.9*, CYP2C9 activ 0.5, CYP2C19 act 0.1, CYP2C9 inhib 50.2* and CD11b adhes inh 2.1.
`O=C(Cc1cccs1)Nc1nc(-c2ccc(F)cc2F)cs1` gave CD11b adhes enh -6.0, CYP2C19 inh 17.8, CYP2C9 activ 0.4, CYP2C19 act 0.8, CYP2C9 inhib 56.2* and CD11b adhes inh 65.3*.
